Most compounds without a hit are left out; they make up all but 1.6% or so of the library.
KCNQ2 block = blocks the rat KCNQ2 potassium channel; O88943; CHO-K1 KCNQ2, FluxOR thallium flux, 20 min; stronger effect = lower value; B-score at 10 µM; 310,000 tested, 1.1% active;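 active = fluorescence ratio B-score at most minus 3 library SDs, with starting brightness B-score within 2 library SDs, cut at about -5.5 in these data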
KCNQ2 enhance = KCNQ2 (rat) channel potentiation | CHO-K1 KCNQ2, FluxOR thallium flux fluorescence; stronger effect = higher value | 310,000 tested, 0.54% active | O88943 | B-score at 10 µM;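 active = fluorescence ratio B-score at least 3 SD of library B-scores, with initial fluorescence B-score within 3 of them, cut at about 5.3 in these data; same plate scores as AID 2156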;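 note: B-score of peak minus minimum over baseline fluorescence ratio after K+ and Tl+ stimulus; positive B-score means potentiation of KCNQ2 with more thallium influx and brighter signal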
Kir21 conf inh = confirmation of mouse Kir2.1 potassium channel inhibitors. shares compounds with KCNQ2 enhance. Kir2.1-expressing cells, FluxOR thallium flux fluorescence; stronger effect = lower value. 2,300 tested, 41% active. Tl flux remaining, % of negative control (stronger effect = lower value), % at 10 µM;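 active = Primary-screen hit whose thallium flux fell at least 3 control SD below untreated wells in both duplicates, with normal baseline fluorescence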;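 note: 0% = blank wells without stimulus and 100% = stimulated no-compound controls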
Target sequence (P35561 whole entry, looked up): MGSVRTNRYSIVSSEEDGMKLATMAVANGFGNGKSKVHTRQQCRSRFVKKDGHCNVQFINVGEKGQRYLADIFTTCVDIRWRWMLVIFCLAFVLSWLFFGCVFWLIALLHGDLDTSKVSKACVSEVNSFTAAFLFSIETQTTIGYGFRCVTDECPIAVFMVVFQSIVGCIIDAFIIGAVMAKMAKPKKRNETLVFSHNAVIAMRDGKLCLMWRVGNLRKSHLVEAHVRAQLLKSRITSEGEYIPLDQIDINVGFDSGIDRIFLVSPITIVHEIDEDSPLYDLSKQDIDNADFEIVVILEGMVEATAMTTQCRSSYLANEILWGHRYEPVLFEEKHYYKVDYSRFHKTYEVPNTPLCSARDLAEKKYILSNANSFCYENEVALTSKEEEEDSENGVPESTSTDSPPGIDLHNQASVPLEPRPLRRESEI
HEK293 Tl flux = parental HEK293 activity in Kir2.1 inhibitor counter-screen; shares compounds with KCNQ2 enhance; parental HEK293 cells, FluxOR thallium flux fluorescence; 0% = unstimulated blank wells; FluxOR signal as % of negative control (100 = no effect), % at 10 µM; 2,300 tested, 19% active; AID 2105;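 active = dye signal at least 3 control SD above or below untreated wells in both duplicates, raw fluorescence within 3, either direction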;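 note: percent is based on the flux ratio of peak minus minimum fluorescence over baseline F0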
CHO-K1 ctr = counter-screen for KCNQ2 potentiators: effect in parental CHO-K1 cells; 1,200 tested, 43% active; AID 2282; activity increase over 3SD of controls, % at 10 µM; shares compounds with KCNQ2 enhance; FluxOR thallium flux fluorescence; zero = vehicle mean+3SD, 100% = vehicle-minus-blank window;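 active = signal rise of at least 3 SD above the untreated control mean, in both duplicate wells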;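 note: counter screen of KCNQ2 potentiator hits so any rise reflects channel-independent effects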
KCNQ1 sel pot = human KCNQ1 counter-target activity of KCNQ2 potentiators; shares compounds with KCNQ2 enhance; CHO KCNQ1 stable, FluxOR thallium flux fluorescence; beyond 3SD, as % of vehicle-control signal; activation over 3SD threshold, % at 10 µM; 1,200 tested, 28% active; AID 2283;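 active = fluorescence ratio rise of at least 3 SD of vehicle wells above their mean, in both replicate wells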;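 note: 0% = vehicle mean plus 3 SD and 100% = vehicle minus unstimulated blank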
KCNQ2 pot conf = rat KCNQ2 channel potentiator confirmation | shares compounds with KCNQ2 enhance | CHO-KCNQ2 cells, FluxOR thallium flux fluorescence | potentiation, less the hit threshold, % at 10 µM | 1,200 tested, 68% active | AID 2287;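 active = fluorescence ratio rising 3 SD or more over the vehicle control mean in both replicates, plus primary screen hit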;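 note: peak minus minimum thallium fluorescence divided by baseline after K/Tl stimulus; 0% = vehicle mean plus 3 SD and 100% = vehicle minus unstimulated blank difference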
Kir2-1 sel = mouse Kir2.1 off-target activity of KCNQ2 potentiators. shares compounds with KCNQ2 enhance. 1,200 tested, 2% active. activity over 3SD threshold, % at 10 µM. AID 2345. HEK293 Kir2.1, FluxOR thallium flux fluorescence;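 active = fluorescence ratio rise of at least 3 SD above the vehicle-control mean, seen in both replicates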;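 note: 0% = vehicle mean plus 3 SD and 100% = vehicle minus no-stimulus blank window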
KCNQ2 W236L MoA = potentiates the retigabine-insensitive rat KCNQ2 W236L mutant channel; shares compounds with KCNQ2 enhance; CHO KCNQ2-W236L, automated patch clamp current; current increase over 3SD of negative controls (%), stronger effect = higher value, % at 25 µM; 940 tested, 10% active; AID 2558;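 active = current increase at least 3 SD of the untreated controls above them in both duplicate recordings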
Active calls of the source: *; i = inactive; · = no result shown.

SMILES	KCNQ2 block	KCNQ2 enhance	Kir21 conf inh	HEK293 Tl flux	others
Cc1ccc(NC(=O)OCCN2CCN(Cc3ccccc3)CCC2=O)cc1C	i	·	·	·
CCC1C(=O)C(CC)C(c2ccccc2)NC1c1ccccc1 (centres undefined)	i	·	·	·
O=C(Nc1cccc(N2C(=O)C3CCCCC3C2=O)c1)c1ccccc1 (centres undefined)	i	2.07	·	·
Cc1cccc(OCC(O)Cn2c(=N)n(Cc3ccccc3)c3ccccc32)c1 (centres undefined)	i	·	32.0%*	i
Clc1cc(Br)ccc1OCCCNCc1ccccc1	i	·	·	·
Cc1ccc2oc(C(=O)N(Cc3ccncc3)CC3CCCO3)c(C)c2c1 (centres undefined)	i	·	·	·
CSc1ncc(Cl)c(C(=O)Nc2nnc(SC/C=C/c3ccccc3)s2)n1	i	5.48*	i	i	CHO-K1 ctr=6.5*;KCNQ1 sel pot=-27.7;KCNQ2 pot conf=-2.2;Kir2-1 sel=-35.9;KCNQ2 W236L MoA=i
CS(=O)(=O)N(CC(=O)Nc1ccccc1Sc1ccccc1)c1cccc(Br)c1	i	17.5*	i	i	CHO-K1 ctr=-8.1;KCNQ1 sel pot=-6.1;KCNQ2 pot conf=1.7*;Kir2-1 sel=-40.1;KCNQ2 W236L MoA=i
O=S(=O)(c1ccc(Cl)cc1)N1CCN=C1SCc1cccc(Cl)c1	i	·	·	·
COC(=O)CSc1nc2c(c(-c3ccc(C)o3)c1C#N)CCCC2	i	22.1*	i	i	CHO-K1 ctr=-21.0;KCNQ1 sel pot=-11.1;KCNQ2 pot conf=40.9*;Kir2-1 sel=-37.0;KCNQ2 W236L MoA=i
O=C(Cc1ccc([N+](=O)[O-])cc1)N/N=C/c1ccc([N+](=O)[O-])o1	i	·	·	·
CC(C)(C)n1nnnc1C(c1ccncc1)N1CCCCCC1 (centres undefined)	i	·	·	·
Cc1c(N=NC2=C(O)CC(C)(C)CC2=O)cc2c(c1[N+](=O)[O-])C(C)(C)CC2(C)C	i	6.68*	i	i	CHO-K1 ctr=41.5*;KCNQ1 sel pot=-10.7;KCNQ2 pot conf=-0.5;Kir2-1 sel=-31.4;KCNQ2 W236L MoA=i
CC(=O)c1ccc(S(=O)(=O)N2CCN(C(=O)CSC(=S)N3CCCC3)CC2)cc1	i	·	·	·
CC(C)CCC(CCNCc1ccccn1)c1ccc2c(c1)OCO2 (centres undefined)	i	·	57.0%*	i
CC1CCN(CCCOc2ccc(Br)cc2Cl)CC1	i	·	38.5%*	i
C=CCN1C(=O)c2ccc(C(=O)N3CCC(C(N)=O)CC3)cc2C1=O	i	1.12	·	·
CCOC(=O)c1ccc2c(c1)n(CC)c(/C=C/N(C)c1ccccc1)[n+]2CC	i	·	·	·
Cc1nc(N2CCN(Cc3ccccc3)CC2)nc2c1C(=O)CC(C)C2 (centres undefined)	i	·	65.0%*	i
COc1cccc(C(=O)NCCNC(=O)c2ccc(C)nc2)c1	i	0.21	·	·
CC(=O)c1c(C)oc2ccc(NS(=O)(=O)c3ccc(C)cc3)cc12	i	0.34	·	·
CCc1cc2c(CN(C)Cc3ccccc3F)cc(=O)oc2cc1O	i	·	i	i
COc1ccccc1N(CC(=O)NCCSCc1ccccc1Cl)S(C)(=O)=O	i	·	·	·
COc1ccc(S(=O)(=O)NCCSCc2ccco2)cc1Cl	i	0.75	58.0%*	i
CC(C)(C)OC(=O)N1CCC[C@H]1c1nnc(SCc2ccccc2Cl)o1	i	·	i	70.5%*
SMILES	KCNQ2 block	KCNQ2 enhance	Kir21 conf inh	HEK293 Tl flux	others
Cc1ccc(NC(=O)CCC(=O)NNC(=O)COc2ccc([N+](=O)[O-])cc2)c(C)c1	i	0.02	·	·
NC(=O)c1ccccc1OCC(=O)N1CCc2ccccc2C1	i	0.14	·	·
CCCCCCC(C)OC(=O)c1ccccc1C(=O)O (centres undefined)	i	·	·	·
COC(=O)CCC(=O)c1ccn(S(=O)(=O)c2ccccc2)c1	i	·	·	·
CCOC(=O)c1c(-c2ccc(C)o2)csc1NC(=S)NC(=O)N(C)C	i	14.5*	i	314.0%*	CHO-K1 ctr=-10.2;KCNQ1 sel pot=-18.5;KCNQ2 pot conf=33.8*;Kir2-1 sel=-8.2;KCNQ2 W236L MoA=58.9%*
CCCCn1c(N)c(N(CC)C(=O)c2ccc([N+](=O)[O-])c(C)c2)c(=O)[nH]c1=O	i	·	·	·
CCC(=O)N(Cc1ccco1)c1nc(C(=O)Nc2ccc(Cl)cc2)c(C)s1	i	·	·	·
CCc1ccc(C(C)NC(=O)C2CCCC2)cc1 (centres undefined)	i	11.7*	i	i	CHO-K1 ctr=9.3*;KCNQ1 sel pot=-12.4;KCNQ2 pot conf=18.1*;Kir2-1 sel=-16.4;KCNQ2 W236L MoA=i
CC(C)(C)OC(=O)N1CCC[C@H]1c1nnc(SCc2ccc(Cl)cc2)o1	i	·	52.0%*	68.5%*
Cc1cc(C)c2cc(C#N)c(N3CCCN(C(=S)NCCCN(C)C)CC3)nc2c1	i	·	49.5%*	i
Cc1cc(C)c(NC(=O)C2CC3CCC2C3)c(C)c1 (centres undefined)	i	27.5*	i	i	CHO-K1 ctr=-6.5;KCNQ1 sel pot=-12.2;KCNQ2 pot conf=112.3*;Kir2-1 sel=-21.1;KCNQ2 W236L MoA=i
c1ccc2cc(OCCOCCOc3ccc4ccccc4c3)ccc2c1	i	·	·	·
Nc1ccccc1SSc1ccccc1N	i	·	·	·
Cc1ccc(C)c(CN2CCCN(Cc3cc(C)ccc3C)S2(=O)=O)c1	i	·	·	·
CC(/C=N/NC(=O)c1ccccc1F)c1ccccc1 (centres undefined)	i	0.73	·	·
CCCCOc1ccccc1C(=O)NNC(=S)NC(=O)c1ccccc1[N+](=O)[O-]	i	·	·	·
CCN(CC)C(=O)C1CCN(C(=O)c2oc3ccc(C)cc3c2C)CC1	i	·	·	·
Nc1c(-c2ccccc2Cl)cnn1-c1cccc([N+](=O)[O-])c1	i	5.35*	i	127.0%*	CHO-K1 ctr=-19.6;KCNQ1 sel pot=-33.1;KCNQ2 pot conf=2.3*;Kir2-1 sel=-25.1;KCNQ2 W236L MoA=i
OC(CC#CCN1CCCC1)(c1ccccc1)c1ccccc1	i	·	·	·
N/C(=N\OC(=O)CC1CCCCC1)c1cccc(Br)c1	i	7.78*	i	i	CHO-K1 ctr=-12.6;KCNQ1 sel pot=9.5*;KCNQ2 pot conf=21.1*;Kir2-1 sel=-42.7;KCNQ2 W236L MoA=i
CCOC(=O)c1sc2ncnc(NCc3ccco3)c2c1C	i	13.9*	i	238.5%*	CHO-K1 ctr=23.3*;KCNQ1 sel pot=-28.9;KCNQ2 pot conf=47.2*;Kir2-1 sel=-30.9;KCNQ2 W236L MoA=i
COc1ccc(C(C)NC(=O)c2ccc([N+](=O)[O-])cc2)cc1OC (centres undefined)	i	·	·	·
COC(=O)c1nc(NC(=S)NC(=O)c2cccs2)sc1C	i	5.79*	i	140.5%*	CHO-K1 ctr=5.0*;KCNQ1 sel pot=-29.9;KCNQ2 pot conf=-1.6;Kir2-1 sel=-36.8;KCNQ2 W236L MoA=i
O=C(Nc1ccccc1F)c1cc(-c2ccco2)nc2ccccc12	i	0.04	·	·
COc1ccc(-c2cc(C(=O)N3CCC3)c3ccccc3n2)cc1OC	i	1.16	·	·
CCCc1cc(C(=O)N2CCN(c3ccc(C(F)(F)F)cn3)CC2)sc1C	i	·	·	·
CC(=O)c1ccc(N2CCN(CN3C(=O)CC4(CCCC4)C3=O)CC2)c(F)c1	i	·	·	·
O=C(NCc1ccccc1F)C1CCCN1C(=O)Nc1ccc(Cl)cc1 (centres undefined)	i	0.37	·	·
Cc1cccc(OCC(=O)Nc2ccccc2C(F)(F)F)c1	i	·	·	·

Assay outcomes deposited in PubChem by Johns Hopkins Ion Channel Center.
